This note sets out measurements from PubChem BioAssay (NCI).

Holding throughout (assay): NCI-60 one-dose screen, 48 h (100 = growth as untreated, 0 = no growth, -100 = all killed)
What all share (conditions): 10 µM unless noted

Test [1] concerns MOLT-4 leukemia.
For test [2], the system named is SR leukemia.
Test [3] concerns OVCAR-8 ovarian.
The test system of test [4] is OVCAR-5 ovarian.
In test [5] the test system is OVCAR-4 ovarian.
Test [6] concerns SK-OV-3 ovarian.
The subject of test [7] is IGROV1 ovarian.
For test [8], the system named is OVCAR-3 ovarian.
Test [9] concerns HS 578T breast.
Test [10] deals with NCI/ADR-RES ovarian.
Test [11] has as its system T-47D breast.
Test [12] concerns BT-549 breast.
The test system of test [13] is MDA-MB-435 melanoma.
Test [14] has as its system SW-620 colon.
Test [15] has as its system MCF7 breast.
The test system of test [16] is HCC-2998 colon.
Test [17] relates to KM12 colon.
For test [18], the system named is HCT-116 colon.

The structures appear in SMILES notation. About 83,000 compounds went through this panel and 20% of them were active in at least one assay; those are over-represented in the sample as a whole.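 96-well plates, one dose, 48 hours. Percent growth reported; active if below 10.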 Unmarked numbers belong to inactive results. Activity calls are given as the source filed them.

Regarding `O=C(O)c1c(Cl)n(Cc2ccc(O)cc2)c2ccc(O)cc12`, the growth in [1] was 109%; in test [2], 106%; in test [3] it was 103%; in [4], 92.4%; in test [5], 104%; in test [6], 115%. In addition, the growth was 63.4% in test [7]; 93.9% in test [8]; 102% in [9]; 118% in [10]; 118% in [11]; 99.4% in [12]. For the same compound, the growth in test [13] was 87%; in test [14], 101%; in [15], 101%; in test [16], 119%; in test [17] it was 107%.

On to `Clc1cccc(NCOOC2(OOCNc3cccc(Cl)c3)CCCCCC2)c1`, for which the growth in [1] was 92.7%; in [2] it was 5.27% (active); in test [3] it was 93.9%; in [4] it was 96.6%; in test [5], 97.4%; in [6] it was 105%. The growth in test [7] is 7.21% (active); in test [8], 97.1%; in test [9], 102%; in [10], 61.8%; in test [11], 89%; in [12], 101%. The growth in test [13] was 105%; in test [14], 107%; in test [15] it was 87.2%; in [18], 90.6%; in [16] it was 107%; in [17] it was 87.9%.

For the compound `O=[N+]([O-])c1ccc([Se]C2CCCCC2Cl)c([N+](=O)[O-])c1` (stereo not given), the growth in [1] was 73.2%; in test [2], 78.7%; in test [3], 59.7%; in [4] it was 101%; in test [5] it was 78.8%; in [6] it was 106%. For the same compound, the growth in test [7] is 70.8%; in test [8], 88.2%; in test [9], 22.2%; in [10] it was 79%; in [12], 60.8%; in test [13], 55.3%. Further, the growth is 106% in test [14], 91.4% in test [15], 46.6% in test [18] and 98.8% in [16].

For the compound `Fc1ccc(C2=CCNCC2)cc1`, the growth was 106% in test [1]; 114% in [2]; 100% in test [3]; 82.3% in [4]; 111% in [5]; 104% in test [6]. Moreover, the growth in [8] is 102%; in test [9], 114%; in test [10], 78.6%; in [11] it was 99.2%; in test [13], 102%; in [14] it was 104%. Besides, the figures for the growth in [15], in test [18] and in test [17] were 93.9%, 109% and 109%, respectively.

On to `c1cc2c(c3c1CCNC3)OCO2`, for which the growth in test [1] is 100%; in test [2], 93%; in test [3] it was 107%; in test [4], 108%; in test [5], 110%; in [6], 92.6%. The growth in test [7] was 99.9%; in test [8], 118%; in test [9] it was 112%; in [10], 101%; in [11], 90.4%; in [12] it was 97.4%. Also, the growth in [13] is 106%; in test [14], 112%; in test [15] it was 92.7%; in test [18] it was 99%; in test [16] it was 102%; in test [17] it was 106%.

Turning to `C1CCC([PH+](C2CCCCC2)C2CCCCC2[PH+](C2CCCCC2)C2CCCCC2)CC1.[Au].[CH-]1CCCCC1CC1CCCC[N-]1` (stereo not given), the growth in [1] is 0.501% (active); in test [2], 1.21% (active); in test [3], 5.9% (active); in test [4] it was -37.2% (active); in test [6] it was -70.5% (active); in [7], -29.4% (active). Moreover, the growth in [8] was -86.5% (active); in test [11] it was 7.94% (active); in [12] it was -53.6% (active); in test [13], -39.2% (active); in [14] it was -24% (active); in test [15], -44.2% (active). Besides, the growth in test [18] was -65.8% (active); in [16], -92.5% (active); in test [17], -70.2% (active).

Regarding `Cc1ccc(S(=O)(=O)C(Cl)(Cl)Cl)cc1`, the growth in test [1] is 79.6%; in [2], 89.4%; in test [3], 96.2%; in test [4], 96.8%; in test [5], 105%; in test [6], 82.5%. For the same compound, the growth was 99% in test [7]; 110% in test [8]; 96.1% in test [9]; 89.1% in test [10]; 78.4% in [11]; 92.1% in [12]. Besides, the growth in test [13] is 97.1%; in [15] it was 98.6%; in test [16], 107%; in test [17] it was 101%.

For the compound `CC12CCC3C(CCC4=CC(=O)CCC43CF)C1CCC2=O` (stereo not given), the growth in test [1] is 106%; in test [2] it was 119%; in [3], 94.3%; in [4], 118%; in test [5], 98.8%; in test [6], 120%. Moreover, the growth in test [7] was 62.4%; in [8], 119%; in test [9], 128%; in [10], 108%; in [11] it was 39.4%; in [12] it was 97.2%. Also, the growth in [13] is 100%; in [15] it was 130%; in test [18], 110%; in [16], 140%; in test [17] it was 117%.

Consider `CC1(C)N=C(N)N=C(N)N1c1ccc(CCC(=O)Nc2ccc(S(=O)(=O)F)cc2)c(Cl)c1`, for which the growth is 33% in test [1]; 6.43% (active) in [2]; -11.8% (active) in [3]; 29% in test [4]; 52.9% in test [5]; 64.5% in test [6]. The growth in test [7] is -43.3% (active); in [8], 58.9%; in test [9], 59.9%; in [10], 58.4%; in [11], 70.5%; in test [12], 51%. Further, the growth in [13] was 37.7%; in test [14], 24.8%; in test [15] it was 15.1%; in test [18], 26.8%; in test [16] it was 14.3%; in [17] it was 12.2%.
